PubChem BioAssay (EPA / NIEHS)
“And” between values parts separate entries of the source, which are not always exact repeats. Equal values may be shown once. Records with an inconclusive call do not appear. Some compounds were tested as several samples or in several runs, with calls that do not always agree. The source made the active and inactive calls. How the source made its calls: active means hit-call score of the fitted dose curve at least 0.9, where 1 is the maximum; inconclusive means response in the unintended direction; inactive means score below 0.9.

Target: Cellular tumor antigen p53 (Homo sapiens) (UniProt P04637)
Assay: TOX21_p53_BLA_p4_ratio: Tox21 HCT-116 p53 Agonism Beta-lactamase Assay, Ratio, Phase 4 (AID 2283601)
Description: TOX21_p53_BLA_p4 is a cell-based, single-readout assay that uses HCT116, a human intestinal cell line, […] in a 1536-well plate.TOX21_p53_BLA_p4_ratio is an assay readout measuring reporter gene via receptor activity and designed using inducible reporter (beta lactamase induction) detected with GAL4 b-lactamase reporter gene. The signal is derived from the ratio of cleaved (ch2) to uncleaved (ch1)reporter gene substrate used as the measure of target activity.Data from the assay component TOX21_p53_BLA_p4_ratio was analyzed into 1 assay endpoint. This assay endpoint, TOX21_p53_BLA_p4_ratio, was analyzed in the positive analysis fitting direction relative to DMSO as the negative control and baseline of activity. Using a type of inducible reporter, gain-of-signal activity can be used to understand changes in the reporter gene as they relate to the gene TP53. Furthermore, this assay endpoint can be referred to as a primary readout, because this assay has produced multiple assay endpoints where this ratio serves a reporter gene function to understand target activity. To generalize the intended target to other relatable targets, this assay endpoint is annotated to the DNA binding intended target family, where the subfamily is tumor suppressor.
Thawing Method: Place 14 mL of pre-warmed thaw medium into a 15 mL of conical tub. Remove the vial of cells to be thawed from liquid nitrogen and thaw rapidly by placing at 37C in a water bath with gentle agitation for 1-2 minutes. Decontaminate the vial by wiping with 70% ethanol before opening in a biological safety cabinet. Transfer the vial contents drop-wise into 14 mL of thaw medium in a sterile 15-mL conical tub. Centrifuge cells at 900 rpm for 4 minutes and resuspend in thaw medium. Transfer contents to the T75 tissue culture flask containing Thaw Medium and place flask in a humidified 37C/5% CO2 incubator. Switch to growth medium at first passage.Propagation Method: Aspirate medium, rinse once in DPBS, add 0.25% Trypsin/EDTA and swirl to coat the cell evenly. Add an equal volume of Growth Medium to inactivate Trypsin after 2-3 minutes incubation at 37C. Centrifuge cells at 900 rpm for 4 minutes and resuspend in growth medium. Cell should be passage or fed at least twice a week.Assay Protocol: Harvest cells from culture in growth medium and resuspend in assay medium. 2.2 Dispense 4000 cells/5 uL/well into 1536-well black/clear bottom plates using a Multidrop dispenser. After the cells were incubated at 37C for 5 hours, 23 nL of compounds dissolved in DMSO were transferred to the assay plate by a PinTool resulting in a 217-fold dilution. Incubate the plates for 16 hours at 37C, 5% CO2. Add 1 uL of 6X LiveBLAzer FRET B/G (CCF4-AM) Substrate Mixture to each well using a BioRAPTR dispenser and incubate the plates at room temperature for 2 hours. Measure fluorescence intensity at 460 and 530 nm emission and 405 nm excitation by an Envision detector. Data is expressed as the ratio of 460nm/530nm emissions. Add 4 uL of Cell-titer Glo to each well using BioRAPTR and incubate the plates at room temperature for 2 hours. Measure fluorescence intensity by a VewLux plate reader.

Chain of Cellular tumor antigen p53 (Homo sapiens) (P04637 whole entry, looked up): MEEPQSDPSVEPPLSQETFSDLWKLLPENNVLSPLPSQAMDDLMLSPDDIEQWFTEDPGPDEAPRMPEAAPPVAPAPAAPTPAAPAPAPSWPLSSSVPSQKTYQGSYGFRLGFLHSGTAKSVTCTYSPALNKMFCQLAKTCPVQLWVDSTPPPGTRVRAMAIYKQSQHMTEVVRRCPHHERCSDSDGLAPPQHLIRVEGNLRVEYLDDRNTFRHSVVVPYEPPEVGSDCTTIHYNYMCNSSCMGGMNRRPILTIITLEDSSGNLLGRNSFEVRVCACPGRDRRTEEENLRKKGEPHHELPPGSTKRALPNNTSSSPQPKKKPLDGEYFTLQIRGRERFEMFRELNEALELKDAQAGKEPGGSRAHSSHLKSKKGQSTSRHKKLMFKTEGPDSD

| Structure (SMILES) | outcome | AC50 |
| --- | --- | --- |
| c1ccc(OCC2CO2)cc1 (stereo not given) | inactive |  |
| C1CCNCC1 | inactive |  |
| CC1CCC(=O)O1 (stereo not given) | inactive |  |
| C[C@]12CC[C@H]3[C@@H](CC[C@@]45O[C@@H]4C(O)=C(C#N)C[C@]35C)[C@@H]1CC[C@@H]2O | inactive | 65.8 µM (active) |
| CC(=O)Oc1ccc2c3c1O[C@H]1[C@@H](OC(C)=O)C=C[C@H]4[C@@H](C2)N(C)CC[C@@]341 | inactive |  |
| c1ccc2c(c1)CCNC2 | inactive |  |
| NP(N)(=O)NC(=O)c1ccc(F)cc1 | inactive |  |
| ClC(Cl)C(Cl)Cl | inactive |  |
| CS(=O)(=O)Cl | inactive |  |
| CCOC(=O)COc1ccc(Cl)cc1Cl | inactive |  |
| C[C@]12Cc3nonc3C[C@@H]1CC[C@@H]1[C@@H]2CC[C@@]2(C)[C@H]1CC[C@]2(C)O | inactive |  |
| O=NN1CCNCC1 | inactive |  |
| c1ccc2c(c1)CCCC2 | inactive |  |
| C[C@]12CC[C@@H]3c4ccc(OC(=O)N(CCCl)CCCl)cc4CC[C@H]3[C@@H]1CC[C@@H]2OP(=O)(O)O |  | 8.9 µM (active) and 36.3 µM (active) |
| O=[N+]([O-])c1cc([N+](=O)[O-])c2ccccc2c1 | inactive |  |
| Cc1cnc[nH]1 | inactive |  |
| CO[C@]12CC[C@@]3(C[C@@H]1[C@](C)(O)C(C)(C)C)[C@H]1Cc4ccc(O)c5c4[C@@]3(CCN1CC1CC1)[C@H]2O5 |  | 84.8 µM (active) |
| CCCCCCC(=O)CCCCCC/C=C/C[C@@H](O)[C@H](O)[C@@](N)(CO)C(=O)O | inactive |  |
| Clc1ccc2c(c1)C(c1ccccc1)=NCc1nncn1-2 | inactive |  |
| CCCCCCC#N | inactive |  |

| Structure (SMILES) | outcome | AC50 |
| --- | --- | --- |
| C[N+]1(C)[C@@H]2CC[C@H]1CC(OC(=O)C(CO)c1ccccc1)C2 (stereo not given in full) | inactive |  |
| O=C1c2ccccc2C(=O)C1C(=O)C(c1ccccc1)c1ccccc1 |  | 36.6 µM (active) |
| C[C@@H]1CC[C@H]2[C@@H](C)C(=O)O[C@@H]3O[C@@]4(C)CC[C@@H]1[C@]32OO4 | inactive |  |
| CCC[CH2][Sn]([CH2]CCC)([CH2]CCC)[O][Sn]([CH2]CCC)([CH2]CCC)[CH2]CCC |  | 2.22 µM (active) |
| CC[n+]1c(-c2ccccc2)c2cc(N)ccc2c2ccc(N)cc21 |  | 1.93 µM (active) and 9.2 µM (active) and 3.86 µM (active) |
| Cc1ccc(N(SC(F)(Cl)Cl)S(=O)(=O)N(C)C)cc1 |  | 44.8 µM (active) |
| CC(Cl)Cl | inactive |  |
| c1cc2c(c(NC3=NCCN3)c1)CCCC2 | inactive |  |
| C[C@]12CCC(=O)C(O)=C1CC[C@@H]1[C@@H]2CC[C@]2(C)C(=O)CC[C@@H]12 | inactive |  |
| O=C1NCN(c2ccccc2)C12CCN(CC1COc3ccccc3O1)CC2 (stereo not given) | inactive |  |
| N#Cc1sc2c(=O)c3ccccc3c(=O)c=2sc1C#N |  | 6.18 µM (active) |
| CC(Cc1ccccc1)NC=O (stereo not given) | inactive |  |
| CC(C)[N+](C)(CCC(C(N)=O)(c1ccccc1)c1ccccc1)C(C)C | inactive |  |
| CC[C@]1(O)CC[C@H]2[C@@H]3CCC4=CCCC[C@@H]4[C@H]3CC[C@@]21C |  | 7.04 µM (active) |
| C[C@]12CC[C@H](O)C[C@H]1CC[C@@H]1[C@@H]2CC[C@]2(C)[C@@H](c3ccc(=O)oc3)C[C@H]3O[C@]132 | inactive |  |
| C(CCOCC1CO1)COCC1CO1 (stereo not given) | inactive |  |
| Oc1ccc(C2(c3ccc(O)cc3)CCCCC2)cc1 |  | 82.9 µM (active) |
| CC(C)[C@@H](C(=O)O[C@@H](C#N)c1cccc(Oc2ccccc2)c1)c1ccc(Cl)cc1 | inactive |  |
| CCOC(=O)N(C)C(=O)CSP(=S)(OCC)OCC | inactive |  |
